{
  "source": "the supplement of paper PMC12067093",
  "about": "“Discovery and optimisation of a covalent ligand for TRIM25 and its application to targeted protein ubiquitination” (Chemical Science, 2025)",
  "target": "WDR43_Q15061_158_HIVEWNVQTCK (UniProt Q15061)",
  "sequence (Q15061 whole entry, looked up)": "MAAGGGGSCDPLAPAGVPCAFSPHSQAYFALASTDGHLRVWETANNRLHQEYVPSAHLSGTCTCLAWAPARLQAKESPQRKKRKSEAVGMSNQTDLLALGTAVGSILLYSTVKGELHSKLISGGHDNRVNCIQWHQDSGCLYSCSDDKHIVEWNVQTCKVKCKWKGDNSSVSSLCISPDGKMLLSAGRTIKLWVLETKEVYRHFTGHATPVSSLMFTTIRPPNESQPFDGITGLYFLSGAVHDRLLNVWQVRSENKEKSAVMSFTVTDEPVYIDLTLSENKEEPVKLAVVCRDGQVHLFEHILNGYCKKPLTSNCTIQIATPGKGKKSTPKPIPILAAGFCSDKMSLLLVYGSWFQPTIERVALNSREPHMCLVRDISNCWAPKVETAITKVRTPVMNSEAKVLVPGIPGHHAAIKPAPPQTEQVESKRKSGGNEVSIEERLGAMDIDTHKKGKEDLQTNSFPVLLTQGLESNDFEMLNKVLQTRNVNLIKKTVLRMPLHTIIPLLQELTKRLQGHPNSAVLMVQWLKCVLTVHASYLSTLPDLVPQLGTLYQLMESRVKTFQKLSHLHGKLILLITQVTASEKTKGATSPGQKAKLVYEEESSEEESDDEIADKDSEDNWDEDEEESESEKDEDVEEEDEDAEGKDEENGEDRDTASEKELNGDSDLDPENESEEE",
  "assay": "probe-labelled cysteine peptide fold change vs DMSO (competition) (log2 fold change); higher = less target engagement (more negative = stronger competition)",
  "details": "THP-1, incubation time: 4 h",
  "note": "About 21,000 targets were measured; listed, in parts, are those with the largest changes and a random draw of the rest.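 Note: competitive profiling in live THP-1 cells: cysteine peptides tagged with an iodoacetamide desthiobiotin (IA-DTB) probe, intensity after compound treatment relative to DMSO-treated cells.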",
  "data": [
    {"molecule": "Cc1cc(C(=O)N2CCCN(C(=O)CCl)CC2)ccc1-c1ccccc1", "note": "[compound 10]", "values": [
      {"measurement": "probe-labelled cysteine peptide fold change", "setting": "10 µM", "value": -0.0124},
      {"measurement": "probe-labelled cysteine peptide fold change", "setting": "50 µM", "value": -0.0233}
    ]}
  ]
}
